This is an account of results in PubChem BioAssay (NCATS).

“And” between values parts separate entries of the source, which are not always exact repeats. Equal values may be shown once. Inconclusive results are not listed. A call without a number means that no potency is given here. The source made the active and inactive calls. Calls follow the shape of the dose curve; as a rule, active = well fitted curve in the direction sought with a large enough effect; inconclusive = small, poorly fitted or top-dose-only effect, or another doubt; inactive = no such curve, though single readings can be large; an effect the other way counts as inactive or inconclusive.
Potency is read from the fitted curve at half-maximal effect.

Sequence of Rap guanine nucleotide exchange factor 4 (Homo sapiens) (Q8WZA2 whole entry, looked up): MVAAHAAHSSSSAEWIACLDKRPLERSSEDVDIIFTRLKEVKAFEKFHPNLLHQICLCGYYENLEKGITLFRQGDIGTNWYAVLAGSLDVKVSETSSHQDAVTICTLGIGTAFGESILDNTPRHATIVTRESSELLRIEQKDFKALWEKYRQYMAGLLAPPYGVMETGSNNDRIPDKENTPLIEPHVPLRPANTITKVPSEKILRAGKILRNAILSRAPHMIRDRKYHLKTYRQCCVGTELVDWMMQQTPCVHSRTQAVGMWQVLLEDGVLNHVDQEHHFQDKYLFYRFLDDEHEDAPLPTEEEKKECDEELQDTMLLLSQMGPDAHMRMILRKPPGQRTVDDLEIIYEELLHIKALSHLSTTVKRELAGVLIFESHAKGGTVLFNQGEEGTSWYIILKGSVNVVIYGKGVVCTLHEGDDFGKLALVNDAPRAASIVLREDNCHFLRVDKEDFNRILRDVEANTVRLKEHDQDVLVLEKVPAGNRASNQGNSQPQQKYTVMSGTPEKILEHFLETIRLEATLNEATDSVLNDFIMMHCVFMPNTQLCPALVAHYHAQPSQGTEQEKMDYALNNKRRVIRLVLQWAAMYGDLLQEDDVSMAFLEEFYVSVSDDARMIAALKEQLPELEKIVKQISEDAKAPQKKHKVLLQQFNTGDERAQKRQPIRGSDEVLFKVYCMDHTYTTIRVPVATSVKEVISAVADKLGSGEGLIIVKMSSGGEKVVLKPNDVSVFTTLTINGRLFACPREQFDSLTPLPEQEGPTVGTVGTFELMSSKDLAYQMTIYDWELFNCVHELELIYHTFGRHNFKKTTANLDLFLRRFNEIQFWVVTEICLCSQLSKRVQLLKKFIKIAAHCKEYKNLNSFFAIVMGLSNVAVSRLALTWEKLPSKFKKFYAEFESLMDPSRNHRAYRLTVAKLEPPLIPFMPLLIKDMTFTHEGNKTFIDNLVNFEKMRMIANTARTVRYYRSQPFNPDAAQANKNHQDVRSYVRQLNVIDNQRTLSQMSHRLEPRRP
Sequence of Rap guanine nucleotide exchange factor 3 (Homo sapiens) (O95398 whole entry, looked up): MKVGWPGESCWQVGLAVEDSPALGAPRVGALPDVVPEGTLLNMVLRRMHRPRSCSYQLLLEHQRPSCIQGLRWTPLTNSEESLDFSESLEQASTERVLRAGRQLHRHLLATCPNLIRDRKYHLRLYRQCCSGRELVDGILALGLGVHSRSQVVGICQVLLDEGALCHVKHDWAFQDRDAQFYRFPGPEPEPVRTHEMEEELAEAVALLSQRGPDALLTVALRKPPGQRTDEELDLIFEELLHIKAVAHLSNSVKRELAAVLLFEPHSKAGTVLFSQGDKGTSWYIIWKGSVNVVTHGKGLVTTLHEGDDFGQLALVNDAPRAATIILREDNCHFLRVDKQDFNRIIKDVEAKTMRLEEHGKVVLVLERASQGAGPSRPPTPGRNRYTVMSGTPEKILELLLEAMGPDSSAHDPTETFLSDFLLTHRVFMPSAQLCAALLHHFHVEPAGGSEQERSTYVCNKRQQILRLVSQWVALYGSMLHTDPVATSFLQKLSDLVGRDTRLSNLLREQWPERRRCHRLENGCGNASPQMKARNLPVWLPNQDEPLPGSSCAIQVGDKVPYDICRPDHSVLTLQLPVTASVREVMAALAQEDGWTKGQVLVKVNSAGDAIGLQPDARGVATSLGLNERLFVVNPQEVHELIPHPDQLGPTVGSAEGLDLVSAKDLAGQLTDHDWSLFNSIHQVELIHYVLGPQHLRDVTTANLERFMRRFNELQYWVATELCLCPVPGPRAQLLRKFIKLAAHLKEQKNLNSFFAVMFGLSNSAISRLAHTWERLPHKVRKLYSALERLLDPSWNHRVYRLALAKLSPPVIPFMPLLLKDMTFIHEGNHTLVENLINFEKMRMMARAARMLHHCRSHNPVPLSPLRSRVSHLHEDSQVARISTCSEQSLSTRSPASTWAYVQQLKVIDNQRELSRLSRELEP

System in one experiment: not listed separately
Briefly: Primary qHTS for inhibitors of nuclear receptor binding SET domain protein 2 (NSD2) in an isogenic RCH-ACV NSD2 p.E1099K mutant (9B) (AID 1645876). Also: nearly all actives have a fitted effect of over 70% in size. The conditions noted are these: RCH-ACV NSD2 E1099K (9B) viability, CellTiter-Glo, 72 h; series mostly up to 44.9 µM. (In qHTS, concentration-response curves come from the screen itself.)
Consider `CC1=C(/C=C/C(C)=C/C=C/C(C)=C\C(=O)O)C(C)(C)CCC1`, for which the Potency result is “inactive”.

Consider `N#Cc1cc([N+](=O)[O-])c2sc(C(N)=O)[n+]([O-])c2c1`, for which the Potency is 8.2 µM (active).

Regarding `O=C1Cc2c([nH]c3ccc(Br)cc23)-c2ccccc2N1`, the Potency was 6.51 µM (active).

Regarding `CC(=O)NCCc1c[nH]c2ccc(O)cc12`, the Potency entry was “inactive”.

For `Nc1ncnc2c1c(-c1ccc(Oc3ccccc3)cc1)cn2C1CCCC1`, the Potency was 1.64 µM (active).

`COc1cc(/C=C(\C#N)C(=O)Nc2nnc(C(F)(F)F)s2)ccc1OCc1ccc(C(F)(F)F)cc1C(F)(F)F`: the Potency result was “inactive”.

System in a further experiment: not listed separately
Nature of the experiment: Primary qHTS for inhibitors of nuclear receptor binding SET domain protein 2 (NSD2) in an RCH-ACV wild type WT cells (2C) (AID 1645877). Also: nearly all actives have a fitted effect of over 70% in size. The note with it: RCH-ACV (leukaemia line) NSD2 WT (2C) viability, CellTiter-Glo, 72 h; series mostly up to 44.9 µM.
As to `CC1=C(/C=C/C(C)=C/C=C/C(C)=C\C(=O)O)C(C)(C)CCC1`, the Potency result is “inactive”.

In the case of `N#Cc1cc([N+](=O)[O-])c2sc(C(N)=O)[n+]([O-])c2c1`, the Potency was 10.3 µM (active).

Regarding `O=C1Cc2c([nH]c3ccc(Br)cc23)-c2ccccc2N1`, the Potency is 5.8 µM (active).

For the compound `Nc1ncnc2c1c(-c1ccc(Oc3ccccc3)cc1)cn2C1CCCC1`, the Potency was 2.59 µM (active).

Consider `CCCc1c(OCCCOc2ccc(OCC(=O)O)cc2)ccc(C(C)=O)c1O`, for which the Potency result is “inactive”.

As for `CN(C)S(=O)(=O)c1ccc2c(c1)/C(=C/c1cc3c([nH]1)CCCC3)C(=O)N2`, the Potency was 2.59 µM (active).

As to `COc1cc(/C=C(\C#N)C(=O)Nc2nnc(C(F)(F)F)s2)ccc1OCc1ccc(C(F)(F)F)cc1C(F)(F)F`, the Potency entry was “inactive”.

In the case of `O=C1Nc2ccc(I)cc2/C1=C/c1cc(Br)c(O)c(Br)c1`, the Potency entry was “inactive”.

The next experiment concerns the target Rap guanine nucleotide exchange factor 3 (Homo sapiens) (UniProt O95398). Nature of the experiment: Confirmatory qHTS for antagonist of cAMP-regulated guanine nucleotide exchange factor 3 (EPAC1) (AID 1645880). Also: nearly all actives have a fitted effect of over 55% in size. The conditions noted are these: EPAC1 Rap1B-BODIPY-GDP exchange, fluorescence; series mostly up to 115 µM. An outline of the steps:
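Nucleotide exchange uses 100 nM EPAC1, 250 nM RAP1B-BODIPY-GDP and 50 uM GDP, with compounds in a concentration-titration series. After 5 min at room temperature, fluorescence (480 nm ex/540 nm em) is read every 5 min for 30 min. Data are normalized to control ATA and DMSO.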
In the case of `Nc1ncnc2c1nc(Br)n2C1OC2COP(=O)(O)O[C@@H]2C1O` (stereo partly drawn), the Potency was 3.14 µM (active).

In the case of `COc1ccc(CCn2nnnc2C2(c3ccc(C)cc3)CC2)cc1`, the Potency result is “inactive”.

With `Nc1ncnc2c1nc(Sc1ccc(Cl)cc1)n2[C@H]1OC2COP(=O)(O)O[C@@H]2C1O` (stereo partly drawn), the Potency is 0.789 µM (active).

As for `C[C@@]1(C2CCCC2)Cc2cc(OCC(=O)O)c(Cl)c(Cl)c2C1=O`, the Potency entry was “inactive”.

For `CCCC(=O)NCCc1c2n(c3ccc(OC)cc13)CCCc1ccccc1-2`, the Potency result was “inactive”.

On to `c1ccc(C(NCc2cccnc2)(c2ccccc2)c2ccccc2)cc1`, for which the Potency entry is “inactive”.

With `CC(/C=C/c1cccc(Oc2ccc(F)cc2)c1)N(O)C(N)=O` (stereo not drawn), the Potency result was “inactive”.

Regarding `O=C1Nc2ccc(I)cc2/C1=C/c1cc(Br)c(O)c(Br)c1`, the Potency was 19.8 µM (active).

A further experiment shares this target. Briefly: Confirmatory qHTS for agonist of cAMP-regulated guanine nucleotide exchange factor 3 (EPAC1) (AID 1645881). Also: nearly all actives have a fitted effect of over 75% in size. The conditions noted are these: EPAC1 Rap1B BODIPY-GDP exchange fluorescence; series mostly up to 154 µM.
As for `Nc1ncnc2c1nc(Br)n2C1OC2COP(=O)(O)O[C@@H]2C1O` (stereo partly drawn), the Potency is 4.46 µM (active) and 3.97 µM (active).

`CC(C)(CO)Cc1cc(C(C)(C)C)c(O)c(C(C)(C)C)c1`: the Potency entry was “inactive”.

In the case of `COc1ccc(CCn2nnnc2C2(c3ccc(C)cc3)CC2)cc1`, the Potency result is “inactive”.

Take `Nc1ncnc2c1nc(Sc1ccc(Cl)cc1)n2[C@H]1OC2COP(=O)(O)O[C@@H]2C1O` (stereo partly drawn): the Potency was 998 nM (active).

In the case of `C[C@@]1(C2CCCC2)Cc2cc(OCC(=O)O)c(Cl)c(Cl)c2C1=O`, the Potency result is “inactive”.

Turning to `CCCc1c(OCCCOc2ccc(OCC(=O)O)cc2)ccc(C(C)=O)c1O`, the Potency entry is “inactive”.

On to `CCCC(=O)NCCc1c2n(c3ccc(OC)cc13)CCCc1ccccc1-2`, for which the Potency result is “inactive”.

`c1ccc(C(NCc2cccnc2)(c2ccccc2)c2ccccc2)cc1`: the Potency entry is “inactive”.

For `CC(/C=C/c1cccc(Oc2ccc(F)cc2)c1)N(O)C(N)=O` (stereo not drawn), the Potency result is “inactive”.

As for `COC(=O)C1=C(C)NC(C)=C([N+](=O)[O-])C1c1ccccc1C(F)(F)F` (stereo not drawn), the Potency result is “inactive”.

As to `CCCC[C@@]1(C2CCCC2)Cc2cc(OCC(=O)O)c(Cl)c(Cl)c2C1=O`, the Potency entry is “inactive”.

In the case of `CC(=O)N[C@@H](Cc1c[nH]c2ccccc12)C(=O)OCc1cc(C(F)(F)F)cc(C(F)(F)F)c1`, the Potency entry is “inactive”.

As for `C[C@H](NC(=O)/C(C#N)=C/c1ccc(O)c(O)c1)c1ccccc1`, the Potency result was “inactive”.

For `O=C1Nc2ccc(I)cc2/C1=C/c1cc(Br)c(O)c(Br)c1`, the Potency result is “inactive”.

The next experiment has as its target Rap guanine nucleotide exchange factor 4 (Homo sapiens) (UniProt Q8WZA2). Briefly: Confirmatory qHTS for agonist of cAMP-regulated guanine nucleotide exchange factor 4 (EPAC2) (AID 1645884).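 Also: nucleotide exchange releases bodipy-GDP from Rap1 and this lowers its fluorescence; nearly all actives have a fitted effect of over 65% in size.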 The conditions noted are these: EPAC2 GEF activity, Rap1B-BODIPY-GDP fluorescence; series mostly up to 154 µM.
With `Nc1ncnc2c1nc(Br)n2C1OC2COP(=O)(O)O[C@@H]2C1O` (stereo partly drawn), the Potency was 3.54 µM (active) and 3.16 µM (active).

As for `CC(C)(CO)Cc1cc(C(C)(C)C)c(O)c(C(C)(C)C)c1`, the Potency result was “inactive”.

In the case of `Nc1ncnc2c1nc(Sc1ccc(Cl)cc1)n2[C@H]1OC2COP(=O)(O)O[C@@H]2C1O` (stereo partly drawn), the Potency was 1.77 µM (active).

Regarding `C[C@@]1(C2CCCC2)Cc2cc(OCC(=O)O)c(Cl)c(Cl)c2C1=O`, the Potency entry was “inactive”.

On to `CCCc1c(OCCCOc2ccc(OCC(=O)O)cc2)ccc(C(C)=O)c1O`, for which the Potency entry was “inactive”.

As to `CCCC(=O)NCCc1c2n(c3ccc(OC)cc13)CCCc1ccccc1-2`, the Potency entry was “inactive”.

For `CC(/C=C/c1cccc(Oc2ccc(F)cc2)c1)N(O)C(N)=O` (stereo not drawn), the Potency result was “inactive”.

With `COC(=O)C1=C(C)NC(C)=C([N+](=O)[O-])C1c1ccccc1C(F)(F)F` (stereo not drawn), the Potency entry was “inactive”.

`CCCC[C@@]1(C2CCCC2)Cc2cc(OCC(=O)O)c(Cl)c(Cl)c2C1=O`: the Potency result was “inactive”.

With `CC(=O)N[C@@H](Cc1c[nH]c2ccccc12)C(=O)OCc1cc(C(F)(F)F)cc(C(F)(F)F)c1`, the Potency entry is “inactive”.

On to `C[C@H](NC(=O)/C(C#N)=C/c1ccc(O)c(O)c1)c1ccccc1`, for which the Potency entry is “inactive”.

As for `O=C1Nc2ccc(I)cc2/C1=C/c1cc(Br)c(O)c(Br)c1`, the Potency result was “inactive”.
